Measured values as given in PubChem BioAssay AID1159580 (chemical genetic matrix, 2015).
In all, about 5,500 compounds went through this assay and about 2,000 (36%) were called active. Another 18% or so got no clear call; they are omitted. Rule as the data show it: active = normalized growth mostly below about 0.91 (no sharp cut-off); inconclusive = no clear call, values can overlap the other calls; inactive = mostly above about 0.92. The list shows a part of the results.

Test: chemical genetic growth profiling, strain panel (AID 1159580);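 also: tested at 20 µM; growth read once vehicle control cultures reached saturation at 30 °C; 1 = growth at the plate median or of vehicle wells; lower values mean less growth of the strain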
Details: S. cerevisiae deletion strains, growth OD

Measured: normalized growth

CCC1(O)CC(OC2CC(N(C)C)C(OC3CC(O)C(OC4CCC(=O)C(C)O4)C(C)O3)C(C)O2)c2c(cc3c(c2O)C(=O)c2c(O)cccc2C3=O)C1C(=O)OC (stereo not drawn)
inactive: locus YAL013W, strain DEP1, stronger effect = lower value 0.986 | locus YBR021W, strain FUR4, stronger effect = lower value 1.07 | locus YBR229C, strain ROT2, stronger effect = lower value 1 | locus YCL029C, strain bik1, stronger effect = lower value 1 | locus YDL035C, strain GPR1, stronger effect = lower value 0.978 | locus YDL074C, strain BRE1, stronger effect = lower value 0.998 | locus YDL101C, strain DUN1, stronger effect = lower value 0.992 | locus YDL134C, strain PPH21, stronger effect = lower value 1.01 | locus YDL185W, strain tfp1, stronger effect = lower value 1.01 | locus YDL192W, strain arf1, stronger effect = lower value 1.01 | locus YDR101C, strain arx1, stronger effect = lower value 1.01 | locus YDR150W, strain NUM1, stronger effect = lower value 1 | locus YDR162C, strain NBP2, stronger effect = lower value 0.981 | locus YDR318W, strain mcm21, stronger effect = lower value 1.01 | locus YDR388W, stronger effect = lower value 1.01 | locus YDR502C, strain sam2, stronger effect = lower value 1 | locus YEL061C, strain CIN8, stronger effect = lower value 1.01 | locus YER110C, stronger effect = lower value 1.01 | locus YER155C, strain BEM2, stronger effect = lower value 1.01 | locus YER167W, strain BCK2, stronger effect = lower value 1.01 | locus YGL078C, strain dbp3, stronger effect = lower value 1.01 | locus YGL086W, strain mad1, stronger effect = lower value 0.992 | locus YGL248W, strain PDE1, stronger effect = lower value 0.981 | locus YGR135W, strain pre9, stronger effect = lower value 1.01 | locus YGR229C, strain SMI1, stronger effect = lower value 0.96 | locus YGR252W, strain gcn5, stronger effect = lower value 1.03 | locus YHR030C, strain SLT2, stronger effect = lower value 1 | locus YHR079C, strain IRE1 (second series), stronger effect = lower value 1.01 | locus YHR094C, strain hxt1, stronger effect = lower value 1.01 | locus YHR129C, strain ARP1, stronger effect = lower value 0.995 | locus YHR200W, strain rpn10, stronger effect = lower value 1.01 | locus YIL066C, strain RNR3, stronger effect = lower value 1 | locus YIL073C, strain SPO22, stronger effect = lower value 1.04 | locus YIL125W, strain kgd1, stronger effect = lower value 1 | locus YIR030C, strain dcg1, stronger effect = lower value 1.01 | locus YJL095W, strain BCK1, stronger effect = lower value 0.983 | locus YJL134W, strain LCB3, stronger effect = lower value 1.01 | locus YJL168C, strain set2, stronger effect = lower value 1.01 | locus YJL187C, strain SWE1 (second series), stronger effect = lower value 0.998 | locus YJR043C, strain POL32, stronger effect = lower value 0.986 | locus YJR075W, strain HOC1, stronger effect = lower value 0.975 | locus YKL009W, strain mrt4, stronger effect = lower value 1.01 | locus YKL068W, stronger effect = lower value 1 | locus YKL085W, strain MDH1 (second series), stronger effect = lower value 0.993 | locus YKL085W, strain MDH1, stronger effect = lower value 0.993 | locus YKR001C, strain vps1, stronger effect = lower value 1.01 | locus YLR039C, strain RIC1, stronger effect = lower value 0.981 | locus YLR058C, strain SHM2, stronger effect = lower value 1 | locus YLR102C, strain apc9, stronger effect = lower value 1.01 | locus YLR262C, strain YPT6, stronger effect = lower value 0.958 | locus YLR268W, strain sec22, stronger effect = lower value 0.98 | locus YLR330W, strain CHS5, stronger effect = lower value 1 | locus YLR342W, strain FKS1 (second series), stronger effect = lower value 0.976 | locus YLR371W, strain rom2, stronger effect = lower value 1.01 | locus YLR418C, strain cdc73, stronger effect = lower value 1.01 | locus YML016C, strain PPZ1, stronger effect = lower value 0.997 | locus YML124C, strain tub3, stronger effect = lower value 0.999 | locus YMR078C, strain ctf18, stronger effect = lower value 1.01 | locus YMR223W, strain ubp8, stronger effect = lower value 1 | locus YMR263W, strain SAP30, stronger effect = lower value 0.998 | locus YMR307W, strain GAS1, stronger effect = lower value 0.601 | locus YNL067W, strain RPL9B, stronger effect = lower value 0.992 | locus YNL233W, strain BNI4, stronger effect = lower value 0.997 | locus YNL250W, strain rad50, stronger effect = lower value 0.999 | locus YNL271C, strain bni1, stronger effect = lower value 1 | locus YNL298W, strain CLA4, stronger effect = lower value 1.02 | locus YNL307C, strain MCK1, stronger effect = lower value 1.01 | locus YNR052C, strain pop2, stronger effect = lower value 0.996 | locus YOL006C, strain TOP1, stronger effect = lower value 0.812 | locus YOL012C, strain htz1 0.589 | locus YOL147C, strain pex11, stronger effect = lower value 1.01 | locus YOR061W, strain CKA2, stronger effect = lower value 1 | locus YOR069W, strain VPS5, stronger effect = lower value 1 | locus YOR136W, strain idh2, stronger effect = lower value 1 | locus YOR144C, strain elg1, stronger effect = lower value 1 | locus YOR184W, strain ser1, stronger effect = lower value 0.982 | locus YOR316C, strain cot1, stronger effect = lower value 1.01 | locus YPR119W, strain clb2, stronger effect = lower value 1.02 | locus YPR141C, strain kar3, stronger effect = lower value 0.986 | locus YPR163C, strain tif3, stronger effect = lower value 1.02 | locus YPR167C, strain met16, stronger effect = lower value 1 | strain wtn01, stronger effect = lower value 0.983
active: locus YML032C, strain rad52, stronger effect = lower value 0.893
